Here are results for twelve compounds from PubChem BioAssay (NCI).

SMILES strings stand for the structures. The panel holds about 83,000 compounds, 20% with a hit somewhere; the sample as a whole holds those more often.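 96-well plates, one dose, 48 hours. Percent growth reported; active if below 10.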 A number with no mark means an inactive call. The source made the active and inactive calls.

This assay concerns NCI-H522 lung. The assay is described as follows: NCI-60 one-dose screen, 48 h (100 = growth as untreated, 0 = no growth, -100 = all killed). The conditions noted are these: 10 µM unless noted.
Take `Cc1cc(-c2nc3ccccc3s2)ccc1NC(=O)COc1ccc(Cl)cc1`: the growth was 87.8%.

As to `C[C@H](CCC(=O)O)[C@H]1CC[C@H]2[C@@H]3CC[C@@H]4/C(=C\c5ccco5)C(=O)/C(=C\c5ccco5)C[C@]4(C)[C@H]3CC[C@]12C`, the growth is 37.3%. Then `COc1cc2c(c(OC)c1OC)-c1ccc(N=NC(N)=S)c(=O)cc1[C@@H](NC(C)=O)CC2`, with -59.8% (active); and `c1ccc(CSc2ncnc3nc[nH]c23)nc1`, with 82.7%. As for `CC(=O)Nc1ccc2c(c1)c(NC(C)=O)nn2C(=O)Nc1ccc(Cc2ccccc2)cc1`, the figure is 76.3%. As for `COc1cc2c(=O)n(CC3CCCCC3)c3c4cc[nH]c4ncc3c2cc1OC`, the figure is 35.1%; as for `COC1/C=C\OC2(C)Oc3c(C)c(O)c4c(O)c(c(CN(C)CCO)c(O)c4c3C2=O)NC(=O)/C(C)=C\C=C/C(C)C(O)C(C)C(O)C(C)C(OC(C)=O)C1C` (configuration not stated), 87.8%. For the compound `Cc1cc(N/N=C/c2nc(-c3ccc(Cl)cc3)oc2C)c2cc(Cl)ccc2n1`, the growth was -1.87% (active). As for `C=C1CC[C@@H]2[C@](C)(COC(C)=O)[C@H](OC(C)=O)CC[C@@]2(C)[C@@H]1CC(NCc1ccc(F)cc1)C1=CCOC1=O` (some centres not stated), the figure is 20.9%. For `Cn1c2c(Cl)c(Cl)ccc2c2ccn3c(=O)c4ccccc4nc3c21`, the growth was 84.8%. With `CCOC(=O)Cc1cnn(C)c1NC(=O)c1ccc(Cl)cc1NC(C)=O`, the growth was 95.4%.

In the case of `COc1ccc(-c2cc(NC(=O)Nc3ccc(O)cc3)no2)cc1`, the growth is 44.8%.
